Results from PubChem BioAssay AID1628 (Sanford-Burnham Center for Chemical Genomics, 2009).
Hit rate of the full screen: of about 190,000 compounds, about 930 (0.49%) were called active. The list shows a part of the results. Measured potencies and affinities stand elsewhere. A number with no mark means an inactive call.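 Rule for the calls: active = z-score of insulin promoter reporter brightness in nuclei below -3 at 5 µM, with at least 500 cells counted; inconclusive = wells with under 500 cells, flagged as toxic or sparse; inactive = the rest.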

Assay: decrease of insulin promoter-GFP reporter – imaging, high-content screening, mouse beta cells (AID 1628)
Details: MIN6 insulin promoter GFP reporter, at 5 µM, hits give low values
Compound `CC(=O)Nc1ccc(N2CCc3c(C)c(C#N)c4nc5ccccc5n4c32)cc1` has a z-score of 3.8.
`CC(=O)Nc1cccc(C(=O)/C=C/c2ccc(N(C)C)cc2)c1` gave a z-score of 12.5.
With `O=C(CSc1ccc2ccccc2c1)NCCc1ccc(O)c(O)c1` the z-score was -3.3 (active).
With `COc1cc(N2CCCC2)c(OC)cc1/C=C(/C#N)c1cccc(F)c1` the z-score was 3.95.
For `O=C(Oc1ccc2ccccc2c1)c1ccco1`, the z-score was -0.59.
In the case of `N#C/C(=C\N1CCN(Cc2ccc3c(c2)OCO3)CC1)c1nc2ccccc2s1`, the z-score is reported as 3.92.
For `COc1ccc2cc(/C(C)=N/NC(=S)Nc3cc(S(=O)(=O)N4CCOCC4)ccc3N3CCOCC3)ccc2c1`, the z-score was -3.25 (active).
Work on `COc1ccc(-c2nnc(SCC3CCCO3)n2C)cc1` (configuration not stated) yielded a z-score of 2.62.
For `COc1ccc(C(=O)Nc2cccnc2)cc1OC`, the z-score was 2.67.
`N#Cc1c(NC(=O)CCCN2C(=O)c3ccccc3C2=O)oc(-c2ccccc2)c1-c1ccccc1` gave a z-score of -0.48.
With `Cc1cc(C)nc(SCC(=O)Nc2ccc(N3CCOCC3)c(Cl)c2)n1` the z-score was -11 (active).
For `COc1ccccc1N1CCN(Cc2nc(N)nc(Nc3ccccc3)n2)CC1`, the z-score was -3.17 (active).
With `CN(C)c1ccc(/C=C(\C#N)C(=O)Nc2nc3c(s2)CCN(Cc2ccccc2)C3)cc1` the z-score was 15.1.
With `N#C/C(=C\C1=C(N2CCOCC2)C(=C/c2cccc([N+](=O)[O-])c2)/CC1)C(=O)Nc1ccccc1F` the z-score was 3.07.
With `COc1ccc(N2C(=O)CCC(C(=O)NCCCN3CCC(C)CC3)C2c2ccc(OC)c(OC)c2)cc1` (configuration not stated) the z-score was 4.36.
Work on `CN1CCN(C2=CC3=CC(=C(C#N)C#N)CCC3CC2)CC1` (configuration not stated) yielded a z-score of 10.9.
`COC(CNC(=O)CSCc1nc(-c2ccc(SC)cc2)oc1C)OC` showed a z-score of 2.32.
With `CCOC(=O)CCNC(=O)CNC(=O)OCc1ccccc1` the z-score was -4.19 (active).
`CN(C)c1ccc(/C=C2\N=C(c3ccc(Cl)c([N+](=O)[O-])c3)NC2=O)cc1` showed a z-score of 4.65.
In the case of `C=CCN1C=CC(=CC=C(C#N)C#N)C=C1`, the z-score is reported as 3.27.
With `CC(=O)Oc1cc2cccc(OC(C)=O)c(=O)c2c(OC(C)=O)c1OC(C)=O` the z-score was -0.38.
With `O=C(NCc1cccs1)c1ccc(N2CCCCC2)nc1` the z-score was 3.41.
With `Cc1cc(Cl)cc(C)c1OCCCCn1ccnc1` the z-score was -4.53 (active).
With `CCOC(=O)c1[nH]c2ccc(OC)cc2c1NS(=O)(=O)c1ccc(Cl)s1` the z-score was -4.98 (active).
For `Cc1ccc2c(c1)cc(CN(Cc1ccc3c(c1)OCO3)S(=O)(=O)c1ccccc1)c1nnnn12`, the z-score was -3.75 (active).
In the case of `CC(C)(C)C(=O)/C=c1\s/c(=C\c2ccc(-c3ccc([N+](=O)[O-])cc3)o2)c(=O)n1CC(=O)NC(N)=O`, the z-score is reported as 17.1.
In the case of `c1nc(N2CCNCC2)c2sc3nc(N4CCOCC4)c4c(c3c2n1)CCC4`, the z-score is reported as -3.71 (active).
`O=C(NCc1cn2ccccc2n1)c1ccco1` gave a z-score of 3.67.
`Cn1cc(C(N)=O)c2ccccc21` showed a z-score of 0.12.
With `Cc1nn(-c2ccccc2)c(C)c1/C=N/NC(=O)CSc1nnc(SCc2ccccc2Cl)s1` the z-score was -3.39 (active).
Work on `O=C(CSc1nc2[nH]ncc2c(=O)n1-c1ccccc1)NCCc1ccccc1` yielded a z-score of 2.5.
With `Cc1cc(/C=C2\NC(=S)N(C)C2=O)ccc1N1CCCC1` the z-score was 14.3.
In the case of `COc1ccc(C)cc1NC(=O)CC(NC(C)=O)c1ccccc1` (configuration not stated), the z-score is reported as 4.5.
For `Cc1csc(SCC(=O)Nc2ccc(S(=O)(=O)N3CCCC3)cc2)n1`, the z-score was 0.21.
Compound `CCOc1ccc(-n2c(=O)c3c4c(sc3n(CC(=O)NCC3CCCO3)c2=O)CCC4)cc1` (configuration not stated) has a z-score of 1.12.
With `COc1ccccc1CNC(=O)COC(=O)c1ccc(S(=O)(=O)N2CCCC2)cc1` the z-score was -5.2 (active).
For `COc1cc(OC)cc(-c2cc3nc4c(c(N5CCN(c6ncccn6)CC5)n3n2)CCCC4)c1`, the z-score was -3.61 (active).
With `O=C(CCl)N(c1ccccc1)C1CCCCC1` the z-score was -5.83 (active).
With `CCCCNC(=O)/C(C#N)=c1\s/c(=C\c2ccccc2OC(F)F)c(=O)n1CCCOC` the z-score was 4.53.
For `COc1ccc(OCCC(=O)NC2CCCCC2)cc1`, the z-score was -3.45 (active).
`O=C(CCSc1ccc(Cl)cc1)NN=C1CCCCCC1` showed a z-score of 3.37.
With `CCN(CC)C(=O)c1sc(NC(=O)c2ccncc2)c(C(=O)OC)c1C` the z-score was -4.37 (active).
In the case of `COc1ccccc1NS(=O)(=O)c1cc(NC(=O)c2ccc(=O)[nH]c2)ccc1N1CCOCC1`, the z-score is reported as -4.48 (active).
For `COc1cc(-c2noc(C3CCCN(S(=O)(=O)c4cccc(Cl)c4)C3)n2)cc(OC)c1OC` (configuration not stated), the z-score was -3.23 (active).
For `CCOC(=O)c1c(NC(=O)COC(=O)c2cc(OC)c(OC)cc2[N+](=O)[O-])sc(C)c1C`, the z-score was -7.34 (active).
For `CCOC(=O)c1ccc(NC(=O)C2(c3ccc(OC)cc3)CCCC2)cc1`, the z-score was -5.09 (active).
For `Cc1ccc(CN2CCN(/N=C/C=C/c3ccccc3[N+](=O)[O-])CC2)cc1`, the z-score was -4.13 (active).
With `CCN(CCCCN1C(=O)c2ccccc2C1=O)c1ccc2c(c1)C(=O)N(C)C2=O` the z-score was -3.55 (active).
`O=C(O)CCCC(=O)Nc1c(F)c(F)c(F)c(F)c1F` showed a z-score of 0.09.
Work on `COc1ccc(/C=C2\C(=O)NC(=S)N2C(=O)c2ccc(F)cc2)cc1` yielded a z-score of 4.23.
For `Cc1ccc(S(=O)(=O)Cn2nnnc2C(CC(C)C)N2CCN(c3ccccc3)CC2)cc1` (configuration not stated), the z-score was -4.77 (active).
In the case of `CCCc1n[nH]c2c1C(=O)C(C(=O)OC)C(C)(C)C2` (configuration not stated), the z-score is reported as 3.65.
Work on `COc1cccc(S(=O)(=O)NCc2ccc(C(=O)Nc3ccc(Cl)c(Cl)c3)cc2)c1` yielded a z-score of 3.13.
In the case of `O=C(CCn1c(=O)sc2ccccc21)Nc1cccnc1`, the z-score is reported as 0.79.
With `COC(=O)c1ccc(N2CCN(S(=O)(=O)c3ccc4ccccc4c3)CC2)c([N+](=O)[O-])c1` the z-score was -4.04 (active).
In the case of `Cc1cc(NC(=O)/C(C#N)=C/c2ccc(-c3ccc(SC(F)F)cc3)o2)n(-c2ccccc2)n1`, the z-score is reported as 3.43.
For `COc1ccc(N2CCN(C(=O)CSc3nc4c(c(=O)n(C)c(=O)n4C)n3C(C)C)CC2)cc1`, the z-score was -3.09 (active).
For `COC(=O)c1cc2c(-c3ccccc3)cc3ccccn3c-2c1C(=O)OC`, the z-score was 3.3.
For `CC(=O)Nc1ccc2nc(NC(=O)COc3ccccc3C)sc2c1`, the z-score was 2.47.
For `COc1ccc(S(=O)(=O)N(C)CC(=O)Nc2ccc3c(c2)OCO3)cc1OC`, the z-score was -5.9 (active).
For `C=C(C)Cn1c(=S)[nH]c2ccccc2c1=O`, the z-score was -6.61 (active).
`CCCN1CC=C2C(C#N)=C(N)C(C#N)(C#N)C(c3cccc(OC)c3OC)C2C1` (configuration not stated) showed a z-score of 8.86.
With `COc1cccc(C2C3CN(C)CC=C3C(C#N)=C(N)C2(C#N)C#N)c1OC` (configuration not stated) the z-score was 13.7.
`Cc1cccc(OCCNc2nc3c(c(=O)n(C)c(=O)n3C)n2C)c1` gave a z-score of 4.22.
With `c1ccc2c3c([nH]c2c1)C1(CCCCC1)NCC3` the z-score was -0.6.
For `S=C(Nc1ccccc1Cl)N(CCCN1CCOCC1)Cc1ccco1`, the z-score was -4.9 (active).
For `O=C1CCCC(O)=C1C=NCCc1ccccc1`, the z-score was 3.02.
In the case of `CCC(=O)N1CCCc2cc(S(=O)(=O)N3CCN(c4ccccc4F)CC3)ccc21`, the z-score is reported as -5.64 (active).
`CCOc1ccc(OCC)c(-c2c(=O)n(OCc3ccc(Cl)cc3)c3ccccc3[n+]2[O-])c1` gave a z-score of 3.34.
In the case of `CN1C(=S)N(c2cccnc2)C(=O)/C1=C\c1ccc(N(C)C)cc1`, the z-score is reported as 5.58.
`Cc1cc(C(=O)CSc2nnnn2-c2ccccc2)c(C)n1CC1CCCO1` (configuration not stated) gave a z-score of -1.4.
For `COC1=CCC2([N+](=O)[O-])CN(CCO)CC1([N+](=O)[O-])C2` (configuration not stated), the z-score was 3.03.
In the case of `C(=N\Nc1nc(-c2ccccn2)nc2ccccc12)/c1ccccc1`, the z-score is reported as -3.55 (active).
For `CCOc1cc([N+](=O)[O-])cc2c1C(=O)Nc1ccccc1O2`, the z-score was 5.94.
`NS(=O)(=O)c1cccc2cccnc12` gave a z-score of 5.52.
`CN(C)c1ccc(C(=O)N/N=C/c2cc(Br)cc(Br)c2O)cc1` gave a z-score of 4.65.
Work on `COc1ccc(NC2=Nc3ccccc3N3C2=Nc2c(c(C)nn2-c2ccc(C)cc2)C3c2cccnc2)cc1` (configuration not stated) yielded a z-score of 3.08.
With `N#CC1=C(N)C(C#N)(C#N)[C@H](c2ccoc2)[C@H]2CN(Cc3ccccc3)CC=C12` the z-score was 5.86.
With `CC(C)Oc1ccccc1C1CC(=O)Nc2cc3c(cc21)OCCO3` (configuration not stated) the z-score was -4.18 (active).
With `Cc1ccc(C)c(NC(=O)C(C)CC2COCCO2)c1` (configuration not stated) the z-score was 3.45.
With `O=C(Nc1ccc(N2CCN(C(=O)c3ccco3)CC2)c(Cl)c1)c1cc2ccccc2o1` the z-score was -5.03 (active).
In the case of `C#CCOCCOCCOCCNc1nc(N2CCN(C(=O)[C@H](CCCCN)n3cc(CCCC)nn3)CC2)nc(N2CCN(C(=O)[C@H](CCCCN)n3cc(CCCC)nn3)CC2)n1`, the z-score is reported as -4.64 (active).
Compound `COc1ccc(C2=NC(=O)/C(=C\c3cc(OC)c(OC)c(OC)c3)O2)cc1` has a z-score of 3.04.
For `CN(C)CCOCCOc1ccccc1-c1ccccc1`, the z-score was 4.97.
With `COc1ccccc1OCc1nnc(SCC(=O)NCc2ccco2)n1-c1ccccc1` the z-score was 0.71.
Work on `Cc1ccc(NC(=O)/C=C/c2ccc([N+](=O)[O-])s2)cc1` yielded a z-score of 16.6.
In the case of `CC1=C(C(=O)Nc2ccc(F)cc2)C(c2ccncc2)C2=C(CCCC2=O)N1` (configuration not stated), the z-score is reported as 1.21.
For `N#C/C(=C\C1=C(N2CCOCC2)C(=C\c2ccc(Cl)cc2)/CC1)C(=O)Nc1ccccc1F`, the z-score was 3.27.
In the case of `Cc1ccc2[nH]c3c(N4CCCCCC4)ncnc3c2c1`, the z-score is reported as -3.59 (active).
With `Fc1ccc(NCc2nnc(SCc3nnc(-c4ccccc4)o3)n2Cc2ccccc2)cc1` the z-score was -4.77 (active).
In the case of `Cc1ccc(-n2cc(-c3ccc([N+](=O)[O-])cc3)[nH]c2=S)c(C)c1`, the z-score is reported as -6.17 (active).
`N#C/C(=C/c1ccc(N2CCCCCC2)o1)c1ccc(Cl)cc1` showed a z-score of 16.2.
For `Cc1cn(S(=O)(=O)c2ccc(Br)c3ccccc23)cn1`, the z-score was -4.36 (active).
For `COc1cccc(OC)c1OCCN(C)C`, the z-score was 3.98.
For `O=C1N/C(=N/Nc2ccccc2)S/C1=C\c1ccccc1`, the z-score was 3.19.
With `CC1CC(=O)C2=C(C1)OC(N)=C(C#N)C2c1coc2ccccc2c1=O` (configuration not stated) the z-score was 3.02.
Compound `O=C(N/N=C\c1cn(-c2ccccc2)nc1-c1ccccc1)c1ccc(Br)o1` has a z-score of 3.24.
